Results filed as inconclusive are left out. A call without a number means that no potency is given here. Unmarked numbers belong to inactive results. The source made the active and inactive calls. Calls follow the shape of the full dose curve.
Potency is read from the fitted curve at half-maximal effect.

The experiment is described as follows: p53 small molecule agonists, cell-based qHTS assay with human liver microsomes: qHTS cell viability counter screen (AID 1963579). Also: nearly all actives have a fitted effect of over 45% in size. The note with it: p53RE-bla HCT-116 viability, ATP luminescence, 16 h, HLM; series mostly up to 66 µM. The source says:
National Center for Advancing Translational Sciences [NCATS]
Division of Preclinical Innovation [DPI]
U.S. Environmental Protection Agency [EPA]
National Institutes of Environmental Health Sciences [NIEHS]
National Toxicology Program [NTP]
U.S. Food and Drug Administration [FDA]
p53, a tumor suppressor protein, is activated following cellular insult, including DNA damage and other cellular stresses. The activation of p53 regulates cell fate by inducing DNA repair, cell cycle arrest, apoptosis, or cellular senescence. The activation of p53, therefore, is a good indicator of DNA damage and other cellular stresses. […] The activation of the reporter gene under culture conditions can be detected by fluorescence intensity. This cell line was used to screen the Tox21 10K compound library in the condition of presence of human liver microsomes and to identify agonists that activate the p53 signaling pathway after in vitro metabolic activation (Ooka et al., Archive of Toxicology 96:1975-1987, 2022).
Tox21 Assay Protocol Summary:
The p53RE-bla cells were dispensed at 4,000cells/3ul/well in 1536-well black-clear bottom plates. After the assay plates were incubated at 37 C, 5% CO2 incubator for 5 hours, 23 nL of compounds dissolved in DMSO, positive controls or DMSO only was transferred to the assay plate. Following compound addition, 3 uL of human liver microsomes (XenoTech, Kansas City, KS) at final concentration of 0.5 mg/mL and 1uL of B-Nicotinamide adenine dinucleotide 2'-phosphate (NADPH) at final concentration of 0.5 mg/mL were transferred to the assay plate. The plates were incubated at 37 C for 16 hours. 1 uL of LiveBLAzer detection mixture was added to each well and the plates were incubated at room temperature in the dark for 2 h. Fluorescence intensity at 460 and 530 nm emission and 405 nm excitation were measured by an Envision plate reader. For cell viability readout that measures cytotoxicity, 4 ul/well of CellTiter-Glo reagent was added into the assay plates using a Flying Reagent Dispenser. After 30 min incubation at room temperature, the luminescence intensity in the plates was measured using a ViewLux plate reader.
On the technique in general: Quantitative high-throughput screening tests each substance at several concentrations.
Turning to `CN1CCCC(CC2c3ccccc3Sc3ccccc32)C1` (stereo not given), the Potency result is “inactive”. As to `CC(C)(C)c1cc(CO)cc(C(C)(C)C)c1O`, the Potency result is “inactive”. `CC(C)(C)C(O)/C=C/c1ccc2c(c1)OCO2` (stereo not given): the Potency entry is “inactive”. Consider `Nc1ccc(F)cc1F`, for which the Potency result is “inactive”.

Consider `COC(=O)c1ccc(C(=O)O)cc1`, for which the Potency result was “inactive”. Consider `COc1ccc(COC=O)cc1`, for which the Potency entry is “inactive”. For `COC(=O)c1cc(Cl)ccc1[N+](=O)[O-]`, the Potency result was “inactive”.

As for `CC(C)=CC(C)(C)C`, the Potency result is “inactive”. Take `C[C@H](NC(CCc1ccccc1)C(=O)O)C(=O)N1CCC[C@H]1C(=O)O` (stereo not given in full): the Potency result is “inactive”. For the molecule `COc1ccc(CCN(C)CCCC(C#N)(c2ccc(OC)c(OC)c2)C(C)C)cc1OC` (stereo not given), the Potency entry is “inactive”. In the case of `C[C@H](CCC(=O)O)[C@H]1CC[C@H]2[C@@H]3CC[C@@H]4C[C@H](O)CC[C@]4(C)[C@H]3CC[C@]12C`, the Potency result is “inactive”.

As for `CC(C)NCC(O)COc1ccc(CCOCC2CC2)cc1` (stereo not given), the Potency result was “inactive”. The same measure, in the same setting: the same measure for `CC(C)(C)C1CCC(CC2=C(O)c3ccccc3C(=O)C2=O)CC1` (stereo not given): “inactive”. On the same count and under the same terms, the same measure for `C/C=C/C(=O)C1=C(C)CCCC1(C)C`: “inactive”.

For `CN(C)CCN(C)CCO`, the Potency result was “inactive”. On to `O=CO`, for which the activity change, negative = cytotoxicity is -2.15% [at 5.99 µM]. As for `Cc1c(C)n(Cc2ccccc2)c2ccc(C(=O)OCCN(C)C)cc12`, the Potency result was “inactive”. Take `NC(=O)c1c(Cl)cccc1Cl`: the Potency result is “inactive”.

Consider `Cc1c(N)c(=O)n(-c2ccccc2)n1C`, for which the Potency result was “inactive”. As to `CC(=O)Nc1ccc(/C=N/NC(N)=S)cc1`, the Potency entry was “inactive”. As to `C[C@H]1O[C@@H](O[C@H]2[C@@H](O)C[C@H](O[C@H]3[C@@H](O)C[C@H](O[C@H]4CC[C@@]5(C)[C@H](CC[C@@H]6[C@@H]5C[C@@H](O)[C@]5(C)[C@@H](C7=CC(=O)OC7)CC[C@]65O)C4)O[C@@H]3C)O[C@@H]2C)C[C@H](O)[C@@H]1O`, the Potency is 0.0903 µM (active). For the molecule `O=C1CCc2cc(OCCCCc3nnnn3C3CCCCC3)ccc2N1`, the Potency result is “inactive”. `CN(C)Cc1cc(C(C)(C)C)c(O)c(C(C)(C)C)c1`: the Potency entry was “inactive”. For `CCCCC=O`, the Potency entry was “inactive”. Same read-out and setting: next, `O=S(=O)(Oc1ccc(Cl)cc1)c1ccccc1`: “inactive”; `O=C(O)c1c(Cl)ccc(Cl)c1Cl`: “inactive”; `CC(O)(c1ccc(Cl)cc1)c1ccc(Cl)cc1`: 45.8 µM (active). For `Cc1nc([N+](=O)[O-])cn1-c1ccc([N+](=O)[O-])cc1`, the Potency entry was “inactive”. Take `C=Cc1ccc(S(=O)(=O)O)cc1`: the Potency result was “inactive”.

Take `O=C(OCCc1ccccc1)c1ccccc1`: the Potency entry was “inactive”.

`O=S(=O)(O)c1cc(Cl)c(Cl)cc1Cl`: the Potency result is “inactive”. `COC(=O)C(C)=O`: the Potency entry is “inactive”.

On to `N#Cc1ccccc1C#N`, for which the Potency result is “inactive”. As for `Cc1ccccc1Br`, the Potency result was “inactive”. Take `C=C1CC[C@H](O)CC1=C/C=C1\CCC[C@]2(C)[C@@H]([C@H](C)/C=C/[C@H](C)C(C)C)CC[C@@H]12`: the Potency entry was “inactive”. For the molecule `O=C(O)COc1ccc2ccccc2c1`, the Potency entry is “inactive”. On to `CCCCC(CC)CN1CN(CC(CC)CCCC)CC(C)(N)C1` (stereo not given), for which the Potency result is “inactive”.

Turning to `N#Cc1nc(Cl)c(Cl)c(Cl)c1Cl`, the Potency was 11.5 µM (active). Regarding `O=C1NC(=O)c2cc([N+](=O)[O-])ccc21`, the Potency entry is “inactive”. Same read-out and setting: next, `CCCc1ncc(C[n+]2ccccc2C)c(N)n1`: “inactive”.

Source of the values: PubChem BioAssay (Tox21).
